About 2,000 (36%) of roughly 5,500 compounds were called active. Another 18% or so got no clear call; they are omitted. Cut-off read from the data, not from the text of the source: active = normalized growth mostly below about 0.91 (no sharp cut-off); inconclusive = no clear call, values can overlap the other calls; inactive = mostly above about 0.92. This is one part of the list.
Experiment: chemical genetic growth profiling, strain panel (AID 1159580);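 note: tested at 20 µM; growth read once vehicle control cultures reached saturation at 30 °C; 1 = growth at the plate median or of vehicle wells; lower values mean less growth of the strain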
Conditions: S. cerevisiae deletion strains, growth OD

Measured: normalized growth

N=C(N)c1ccc(OCCCCCOc2ccc(C(=N)N)cc2)cc1
active: locus YBR279W, strain paf1, stronger effect = lower value 0.93 | locus YCL029C, strain bik1, stronger effect = lower value 0.89 | locus YCL061C, strain MRC1, stronger effect = lower value 0.916 | locus YDR101C, strain arx1, stronger effect = lower value 0.875 | locus YDR159W, strain sac3, stronger effect = lower value 0.85 | locus YDR318W, strain mcm21, stronger effect = lower value 0.878 | locus YDR502C, strain sam2, stronger effect = lower value 0.907 | locus YER015W, strain faa2, stronger effect = lower value 0.922 | locus YGL086W, strain mad1, stronger effect = lower value 0.874 | locus YGL173C, strain kem1, stronger effect = lower value 0.865 | locus YGL253W, strain hxk2, stronger effect = lower value 0.8 | locus YHR079C, strain IRE1 (second series), stronger effect = lower value 0.888 | locus YHR200W, strain rpn10, stronger effect = lower value 0.871 | locus YIL125W, strain kgd1, stronger effect = lower value 0.903 | locus YJL168C, strain set2, stronger effect = lower value 0.925
inactive: locus YAL013W, strain DEP1, stronger effect = lower value 1 | locus YAL021C, strain ccr4, stronger effect = lower value 0.908 | locus YAL026C, strain drs2, stronger effect = lower value 0.951 | locus YAL030W, strain snc1, stronger effect = lower value 0.935 | locus YBL061C, strain skt5, stronger effect = lower value 0.966 | locus YBR009C, strain hhf1, stronger effect = lower value 0.952 | locus YBR021W, strain FUR4, stronger effect = lower value 1.07 | locus YBR023C, strain chs3, stronger effect = lower value 0.986 | locus YBR171W, strain sec66, stronger effect = lower value 0.946 | locus YBR229C, strain ROT2, stronger effect = lower value 0.978 | locus YBR231C, strain swc5, stronger effect = lower value 0.919 | locus YCL011C, strain gbp2, stronger effect = lower value 0.945 | locus YCL016C, strain dcc1, stronger effect = lower value 0.939 | locus YCL069W, strain vba3, stronger effect = lower value 0.963 | locus YCR088W, strain abp1, stronger effect = lower value 0.966 | locus YDL005C, strain med2, stronger effect = lower value 0.979 | locus YDL035C, strain GPR1, stronger effect = lower value 0.901 | locus YDL040C, strain nat1, stronger effect = lower value 0.965 | locus YDL074C, strain BRE1, stronger effect = lower value 0.942 | locus YDL101C, strain DUN1, stronger effect = lower value 0.989 | locus YDL134C, strain PPH21, stronger effect = lower value 0.955 | locus YDL185W, strain tfp1, stronger effect = lower value 0.964 | locus YDL192W, strain arf1, stronger effect = lower value 0.933 | locus YDR001C, strain nth1, stronger effect = lower value 0.974 | locus YDR069C, strain doa4, stronger effect = lower value 1 | locus YDR137W, strain rgp1, stronger effect = lower value 1 | locus YDR150W, strain NUM1, stronger effect = lower value 0.989 | locus YDR162C, strain NBP2, stronger effect = lower value 0.941 | locus YDR195W, strain ref2 0.968 | locus YDR297W, strain sur2, stronger effect = lower value 0.958 | locus YDR334W, strain swr1, stronger effect = lower value 0.958 | locus YDR335W, strain msn5, stronger effect = lower value 0.977 | locus YDR388W, stronger effect = lower value 0.938 | locus YDR392W, strain spt3, stronger effect = lower value 0.808 | locus YEL003W, strain gim4, stronger effect = lower value 0.929 | locus YEL037C, strain rad23, stronger effect = lower value 0.945 | locus YEL061C, strain CIN8 (second series), stronger effect = lower value 0.945 | locus YEL061C, strain CIN8, stronger effect = lower value 0.965 | locus YER016W, strain bim1, stronger effect = lower value 0.963 | locus YER110C, stronger effect = lower value 0.95 | locus YER111C, strain swi4, stronger effect = lower value 0.967 | locus YER155C, strain BEM2 (second series), stronger effect = lower value 0.874 | locus YER155C, strain BEM2, stronger effect = lower value 0.986 | locus YER167W, strain BCK2, stronger effect = lower value 0.915 | locus YFR010W, strain ubp6, stronger effect = lower value 0.954 | locus YGL078C, strain dbp3, stronger effect = lower value 0.929 | locus YGL167C, strain pmr1, stronger effect = lower value 0.974 | locus YGL227W, strain vid30, stronger effect = lower value 0.984 | locus YGL240W, strain doc1, stronger effect = lower value 0.991 | locus YGL248W, strain PDE1, stronger effect = lower value 0.964 | locus YGR078C, strain PAC10, stronger effect = lower value 0.947 | locus YGR135W, strain pre9, stronger effect = lower value 0.937 | locus YGR229C, strain SMI1, stronger effect = lower value 0.929 | locus YGR252W, strain gcn5, stronger effect = lower value 0.819 | locus YHR013C, strain ard1, stronger effect = lower value 1.09 | locus YHR027C, strain rpn1, stronger effect = lower value 0.946 | locus YHR030C, strain SLT2, stronger effect = lower value 0.974 | locus YHR094C, strain hxt1, stronger effect = lower value 0.94 | locus YHR129C, strain ARP1, stronger effect = lower value 0.968 | locus YHR142W, strain chs7, stronger effect = lower value 0.972 | locus YIL066C, strain RNR3, stronger effect = lower value 0.917 | locus YIL073C, strain SPO22, stronger effect = lower value 0.675 | locus YIR030C, strain dcg1, stronger effect = lower value 0.93 | locus YJL092W, strain hpr5, stronger effect = lower value 0.919 | locus YJL095W, strain BCK1 (second series), stronger effect = lower value 0.959 | locus YJL095W, strain BCK1, stronger effect = lower value 0.892 | locus YJL115W, strain asf1, stronger effect = lower value 0.923 | locus YJL129C, strain trk1, stronger effect = lower value 0.995 | locus YJL134W, strain LCB3, stronger effect = lower value 0.967 | locus YJL154C, strain vps35, stronger effect = lower value 0.989 | locus YJL164C, strain tpk1, stronger effect = lower value 0.974 | locus YJL166W, strain qcr8, stronger effect = lower value 0.978 | locus YJL187C, strain SWE1 (second series), stronger effect = lower value 0.929

— PubChem BioAssay AID1159580 (chemical genetic matrix, 2015)
